Rows were chosen to be rich in hits. Some 2.2% of all compounds tested hit in one or more screens of this group.
IEC-6 cytotox = counter-screen for KLF5 inhibitors: cytotoxicity in IEC-6 cells; IEC-6 cytotoxicity, luminescence viability; inhibition, % at 5 µM; 0.78% of 290,000 active; AID 1825; in the data active means inhibition above about 22%;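 further: 0% = plate median of test compound wells and 100% = cytotoxic reference compound wells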
APP transl inh = APP translation inhibition | SH-SY5Y APP 5'UTR-luciferase reporter, luminescence | inhibition, % at 2 µM | 0.82% of 190,000 active;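 active means inhibition above a set limit, derived from the sample mean plus 3 SD, cut at about 45% in these data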
BaF3 tox = reduces parental Ba/F3 cell viability, JAK2V617F counter-screen; CellTiter-Glo ATP luminescence; inhibition, % at 5.6 µM; 1.1% of 220,000 active; AID 1486;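 active means inhibition above a per-campaign cutoff, the mean inhibition of all tested compounds plus 3 SD, cut at about 27% in these data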;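 further: 0% = DMSO wells and 100% = JAK Inhibitor I control wells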
KLF5 inh = inhibitors of KLF5 expression. DLD-1 KLF5 promoter-luciferase reporter, luminescence. inhibition, % at 5 µM. 0.23% of 290,000 active. AID 1700;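 active means inhibition above a per-plate limit of that plate's mean compound inhibition plus 3 SD, cut at about 60% in these data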;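 further: 0% = DMSO wells and 100% = LY294002 at 200 µM; higher means less KLF5 promoter-driven luciferase light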
Ba/F3 V617F tox = lowers viability of Ba/F3 cells expressing EpoR and JAK2V617F. ATP luminescence. 1.1% of 220,000 active. inhibition, % at 5.6 µM;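 active means inhibition above the campaign mean plus 3 SD over all tested compounds, cut at about 24% in these data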;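 further: cytokine-independent growth of Ba/F3 cells driven by EpoR plus mutant JAK2; 0% = DMSO-treated cells and 100% = JAK inhibitor I control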
aSyn UTR inh = 5' untranslated region of α-synuclein, MLPCN primary screen; AID 1813; alpha-synuclein 5'UTR reporter, inhibitor activity; 0.82% of 300,000 active; inhibition, % (tested at 7.5 µM); in the data active means inhibition above about 60%;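 further: H4 neuroglioblastoma cells stably carrying SNCA 5'UTR luciferase fusion; 0% = DMSO wells and 100% = positive control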
BaF3 tox 2 = counter-screen for JAK2V617F inhibitors: parental Ba/F3 viability inhibitors; CellTiter-Glo luminescence; cells kept alive by added IL-3; inhibition, % at 5.6 µM; 31% of 580 active; shares compounds with Ba/F3 V617F tox;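 active means cell growth inhibition above the hit limit set in the earlier mutant JAK2 cell screen, cut at about 27% in these data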;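 further: plate controls were DMSO-treated cells for no effect and JAK Inhibitor I control wells for full effect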
JAK2V617F confrm = Ba/F3 EpoR-JAK2V617F viability loss, confirmation | shares compounds with Ba/F3 V617F tox | CellTiter-Glo luminescence | inhibition, % at 5.6 µM | 66% of 580 active | AID 1521;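 active means mean inhibition above the hit cutoff derived in the earlier primary screen, cut at about 25% in these data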;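 further: 0% = DMSO-treated cells and 100% = JAK inhibitor I control wells; higher means lower luminescence from reduced cell ATP and viability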
* hit, by the source's call; / = not tested or not shown.

SMILES | IEC-6 cytotox | APP transl inh | BaF3 tox | KLF5 inh | Ba/F3 V617F tox | aSyn UTR inh | BaF3 tox 2 | JAK2V617F confrm
O=C1/C(=C/c2ccc(O)c(O)c2)SC(=S)N1Nc1ccccc1 | -1 | -35 | -6 | -38 | 38* | -146 | -2 | 67*
O=C(Nc1cccc([N+](=O)[O-])c1)c1cc2ccccc2cc1O | -3 | / | 7 | -60 | 24* | -22 | 64* | 75*
CCCc1ccc(C(=O)NNc2ccc(F)cc2)cc1 | -1 | / | 1 | -14 | 93* | -6 | 5 | 5
COc1ccc([N+](=O)[O-])c(S(=O)(=O)c2ccc(Cl)cc2)n1 | 3 | / | -7 | 11 | 43* | -23 | 2 | 70*
CCOc1ccc(-n2nc3cc(C)c(N)cc3n2)cc1 | -4 | / | / | -3 | / | 26 | / | /
COc1ccc(OCC(O)Cn2c(=N)n(CCN3CCCCC3)c3ccccc32)cc1 (configuration not stated) | 1 | 15 | 14 | -24 | 34* | / | 0 | 20
Cc1ccc2cc(CCNC(=O)CC(C)C)c(=O)[nH]c2c1 | 7 | -16 | 8 | -33 | 69* | 7 | -3 | -2
Cc1nc(-c2ccccc2)cc(N2CCCC2)n1 | 8 | -1 | 0 | 4 | -1 | -35 | / | /
Cc1ccccc1OCC(O)Cn1c(=N)n(Cc2ccccc2)c2ccccc21 (configuration not stated) | 6 | / | 17 | -15 | 48* | 113* | 21 | 53*
CCN(CC)S(=O)(=O)c1cccc2cccnc12 | 2 | -9 | 2 | -31 | -3 | -40 | / | /
CCCCCCCN(C(=O)CCl)c1cccc(C)c1 | 6 | -5 | 10 | 13 | 7 | -31 | / | /
C/C(=C\C(=O)O)CC(=O)O | 5 | -14 | 4 | -7 | 53* | -4 | -6 | -7
CCCCCCN(C(=O)CCl)c1ccccc1 | -6 | / | 0 | -53 | 49* | -37 | 1 | 63*
O=C(/C=C1\NC2(CCCC2)Cc2ccccc21)C(=O)N/N=C/c1ccc(O)c(O)c1 | 4 | 31 | 3 | 4 | 45* | -29 | 12 | 95*
O=C(NCCc1ccccc1Cl)c1cc(COc2ccc(F)cc2F)on1 | -2 | / | / | 6 | / | 1 | / | /
O=C(O)c1ccc(N/N=C/c2ccc(-c3ccc(Cl)cc3Cl)o2)cc1 | 11 | / | 13 | 16 | 30* | -62 | 45* | 33*
CSc1nnc(NC(=O)c2nc(S(=O)(=O)Cc3ccccc3F)ncc2Cl)s1 | 3 | / | / | -7 | / | -9 | / | /
CCSc1nnc(-c2ccc(OC)cc2)o1 | 2 | -87 | -1 | -71 | 1 | -186 | / | /
Cc1cccn2cc(COc3ccc(-c4ccccc4)cc3)nc12 | -12 | -44 | 25 | -41 | 48* | -54 | 43* | 43*
CCOCCCNC(=O)N1CCOCC1 | -3 | -12 | 8 | -7 | 1 | -19 | / | /
CCOc1ccc(CCNC(=O)Cn2ccc3ccccc3c2=O)cc1OCC | 4 | -10 | 1 | -3 | 101* | 18 | -1 | 5
O=C(Nc1ccccc1)c1cnc2ccccc2n1 | 19 | -51 | 10 | -27 | 103* | -116 | -1 | -4
N/C(=N\OC(=O)c1cccc(Br)c1)c1ccc(Br)cc1 | 7 | 5 | 1 | 7 | 35* | -96 | -3 | -2
O=S(=O)(c1cnc(Cl)c(Cl)c1)N1CCc2ccccc21 | -2 | / | -3 | -12 | 25* | -30 | -6 | 59*
CC1CCCCN1S(=O)(=O)c1ccc(C(=O)Nc2nnc(-c3ccncc3)o2)cc1 (configuration not stated) | -1 | 2 | 7 | 6 | 0 | -1 | / | /
O=C(N/N=C1/CC(c2ccccc2)Oc2ccccc21)C1CC1 (configuration not stated) | 0 | -14 | 1 | 4 | -5 | 11 | / | /

Source: PubChem BioAssay
